According to PubChem BioAssay (NCATS):
Records with an inconclusive call do not appear. The source made the active and inactive calls. The call rests on the fitted dose curve.

Assay: VSVG counterscreen qHTS to identify inhibitors of SARS-CoV-2 cell entry (AID 1645847); further: nearly all actives have a fitted effect of over 65% in size
Details: VSV-G pseudotyped particle entry, luciferase; series mostly up to 57.2 µM
Description: Assay Provider: Wei Zheng, Ph.D.
National Center for Advancing Translational Sciences, National Institute of Health, Rockville, MD.
SARS-CoV-2 spike protein, within the viral envelope, mediates viral attachment and infection of host cells. The SARS-CoV-2 spike protein specifically binds to the host receptor ACE2 (Angiotensin-converting enzyme 2). This interaction promotes endocytosis of the viral particle, additional events lead to viral-host cell membrane fusion and release of the viral contents, allowing viral replication.
While SARS-CoV-2 requires BSL-3 facilities for live virus work, pseudotyped partices (PP) that incorporate SARS-CoV-2 spike proteins without replication elements could facilitate studies on viral entry mechanisms in a BSL-2 setting. This PP cell entry assay could also enable screening of small molecule compound libraries in BSL-2 setting to identify inhibitors of SARS-CoV-2 cell entry.
SEQUENCE No. (e.g., 1, 2, 3, etc.); […] (e.g., Cells, Incubation, Reagent, etc.); VALUE and DESCRIPTION.
1. Cells. Seed 1500 HEK293-ACE2 cells (Expi293F with stable expression of human ACE2) in 2 microL/well media (DMEM, 10% FBS, 1x L-glutamine, 1x Pen/Strep, 1 ug/ml puromycin) in white 1536-well assay plates (Greiner #782073).
2. Incubation. Incubate at 37 degrees C with 5% CO2 overnight (~16 h).
3. Compound. Dispense 23 nL/well compounds in DMSO via pin transfer.
4. Incubation. Incubate for 1 h at 37C 5% CO2.
5. Reagent. Dispense 2 microL/well of vesicular stomatitis virus G glycoprotein (VSV-G) pseudotyped particles (PP). [a] PPs are produced with murine leukemia virus pseudo-typing.
6. Centrifugation. […]
7. Incubation. Incubate at for 48 h at 37C 5% CO2
8. Centrifugation. Remove supernatant with gentle centrifugation using a Blue Washer (BlueCat Bio).
9. Reagent. Dispense 4 microL/well of Bright-Glo Luciferase detection reagent (Promega #E2620).
10. Incubation. Incubate for 5 min at room temperature.
11. Detection. Read luminescence signal (ViewLux plate reader, PerkinElmer). Data was normalized with wells containing VSV-G PP as 100%, and wells containing bald PP (no fusion protein) as 0%.
Potency means the concentration at half of the fitted maximal effect.

Which Potency does the source give for Nc1ccc(C(=O)Nc2cccc(-c3nc(N4CCOCC4)c4oc5ncccc5c4n3)c2)cn1 here?
The Potency was 4.8 nM (active).

With CC(C)c1nn(-c2c(Cl)cccc2Cl)c2nc(Cc3ccc(OCCO)cc3)[nH]c(=O)c12 as the compound, how does the Potency read?
Its Potency is 54.1 nM (active).

Which Potency does the source give for CCN(CC)CCOCCOC(=O)C(CC)(CC)c1ccccc1 here?
Its Potency is “inactive”.

For Cc1cnc(CNC(=O)c2c(=O)c3ccc(N4CCCN(C)CC4)nc3n3c2sc2ccccc23)cn1, which Potency is on record?
Its Potency is 3120 nM (active).

Which Potency does the source give for COc1ccc(/C=C/C(=O)Nc2ccccc2C(=O)O)cc1OC here?
Its Potency is 857 nM (active).

For COc1cc([C@@H]2c3cc4c(cc3[C@H](O)[C@H]3COC(=O)[C@@H]23)OCO4)cc(OC)c1OC, which Potency is on record?
Its Potency is 1710 nM (active).

For C[C@H]1CCC/C=C/C2C[C@H](O)C[C@H]2[C@H](O)/C=C/C(=O)O1 (stereo not given in full), which Potency is on record?
Its Potency is 857 nM (active).

For C[C@@]1(C(=O)Nc2ccc(F)nc2)CCCN1c1nc(Nc2cc(C3CC3)[nH]n2)c2cccn2n1, which Potency is on record?
The Potency was 2710 nM (active).

Which Potency does the source give for CN1c2ccccc2C(=O)N2CCc3c([nH]c4ccccc34)C21 (stereo not given) here?
The Potency was 3830 nM (active).

For O=C1NCCc2[nH]c(-c3ccncc3)cc21, which Potency is on record?
Its Potency is 9610 nM (active).

With CO[C@H]1C(=O)[C@]2(C)[C@@H](OC)C[C@H]3OC[C@@]3(OC(C)=O)[C@H]2[C@H](OC(=O)c2ccccc2)[C@]2(O)C[C@H](OC(=O)[C@H](O)[C@@H](NC(=O)OC(C)(C)C)c3ccccc3)C(C)=C1C2(C)C as the compound, how does the Potency read?
The Potency was 136 nM (active).

For COc1ccc(Nc2cc(-c3cnc(N)nc3)nc(N3CCOCC3)n2)cn1, which Potency is on record?
Its Potency is 1080 nM (active).

Which Potency does the source give for CNC(=O)c1nn(C)c2c1C(C)(C)Cc1cnc(Nc3ccc(N4CCN(C)CC4)cc3)nc1-2 here?
Its Potency is 4820 nM (active).

For CCC(c1ccc(O)cc1)C(CC)c1ccc(O)cc1 (stereo not given), which Potency is on record?
Its Potency is 30400 nM (active).

For C[N+](C)([O-])CCNc1ccc(NCC[N+](C)(C)[O-])c2c1C(=O)c1c(O)ccc(O)c1C2=O, which Potency is on record?
Its Potency is 10800 nM (active).

Which Potency does the source give for Cc1c(-c2ccc(O)cc2)n(Cc2ccc(OCCN3CCCCCC3)cc2)c2ccc(O)cc12 here?
Its Potency is 27100 nM (active).

For Cc1cc(C(=O)N2CCN(c3cccc(Cl)c3)CC2)n(-c2ccccc2)n1, which Potency is on record?
Its Potency is 3410 nM (active).

Which Potency does the source give for O=C(O)C1(Cc2cccc(Nc3nccs3)n2)CCC(Oc2cccc(Cl)c2F)CC1 (stereo not given) here?
Its Potency is 12100 nM (active).

With CC[C@]1(O)C[C@H]2CN(CCC3=c4ccccc4=N[C]3[C@@](C(=O)OC)(c3cc4c(cc3OC)N(C)[C@H]3[C@@](O)(C(N)=O)[C@H](O)[C@]5(CC)C=CCN6CC[C@]43[C@@H]65)C2)C1 as the compound, how does the Potency read?
Its Potency is 30.4 nM (active).

For O=C(NC1CC1)c1cccc(-c2ccc3c(NC(=O)C4CC4)n[nH]c3c2)c1, which Potency is on record?
The Potency was 15200 nM (active).

For CC(C)[C@H](CO)Nc1nc(Nc2cccc(Cl)c2)c2ncn(C(C)C)c2n1, which Potency is on record?
Its Potency is 8570 nM (active).

With O=C(NCCCCN1CCOCC1)c1cc2ccccc2o1 as the compound, how does the Potency read?
Its Potency is “inactive”.

With O=C(O)c1ccc(Nc2ncc3c(n2)-c2ccc(Cl)cc2C(c2c(F)cccc2F)=NC3)cc1 as the compound, how does the Potency read?
Its Potency is 1080 nM (active).

For COc1cc2c(cc1Cc1cccc(Cl)c1F)c(=O)c(C(=O)O)cn2[C@H](CO)C(C)C, which Potency is on record?
The Potency was 17.1 nM (active).

For C/C(=C\c1csc(C)n1)[C@@H]1C[C@@H]2O[C@@H]2CCC[C@H](C)[C@H](O)[C@@H](C)C(=O)C(C)(C)[C@@H](O)CC(=O)O1, which Potency is on record?
Its Potency is 54.1 nM (active).

Which Potency does the source give for CC(=O)[C@H]1CC[C@H]2[C@@H]3CCC4=CC(=O)CC[C@]4(C)[C@H]3CC[C@]12C here?
The Potency was 17100 nM (active).

Which Potency does the source give for NC(=O)c1cccc2cn(-c3ccc([C@@H]4CCCNC4)cc3)nc12 here?
Its Potency is 2150 nM (active).

Which Potency does the source give for CC[C@@](C)(Nc1ccnc(-c2c[nH]c3ncccc23)n1)C(=O)NCC(F)(F)F here?
The Potency was “inactive”.

Which Potency does the source give for C[C@@H]1CCO[C@H]2Cn3cc(C(=O)NCc4ccc(F)cc4F)c(=O)c(O)c3C(=O)N12 here?
The Potency was 7.6 nM (active).

For CN[C@H]1CCc2cc(OC)c(OC)c(OC)c2-c2ccc(OC)c(=O)cc21, which Potency is on record?
The Potency was 171 nM (active).

With CCCCC(C)(C)[C@H](O)C=C[C@H]1[C@H](O)CC(=O)[C@H]1CC=CCCCC(=O)O as the compound, how does the Potency read?
Its Potency is 19200 nM (active).

With COC(=O)Nc1ccc(-c2nc(N3CCOCC3)c3cnn(C4CCN(Cc5cccnc5)CC4)c3n2)cc1 as the compound, how does the Potency read?
The Potency was 9610 nM (active).

For COc1cc2nccc(Oc3ccc(NC(=O)NC4CC4)c(Cl)c3)c2cc1C(N)=O, which Potency is on record?
Its Potency is 19200 nM (active).

With CC[C@@]1(O)C[C@H](O[C@H]2C[C@H](N(C)C)[C@H](O[C@H]3C[C@H](O)[C@H](O[C@H]4CCC(=O)[C@H](C)O4)[C@H](C)O3)[C@H](C)O2)c2c(cc3c(c2O)C(=O)c2c(O)cccc2C3=O)[C@@H]1C(=O)OC as the compound, how does the Potency read?
The Potency was 3040 nM (active).

With N#Cc1c(NC(=O)c2cccc3ccccc23)sc2c1CCCC2 as the compound, how does the Potency read?
Its Potency is 764 nM (active).

With CO[C@@H]1[C@@H](OC2OC(C)C(OC3CC(C)(O)C(OC(=O)CC(C)C)C(C)O3)C(N(C)C)C2O)[C@@H](CC=O)C[C@@H](C)C(=O)/C=C\C2O[C@H]2C[C@@H](C)OC(=O)C[C@H]1OC(C)=O (stereo not given in full) as the compound, how does the Potency read?
Its Potency is 17100 nM (active).

For COC(=O)C[C@](O)(CCCC(C)(C)O)C(=O)O[C@@H]1C(OC)=C[C@]23CCCN2CCc2cc4c(cc2[C@H]13)OCO4, which Potency is on record?
Its Potency is 68.1 nM (active).

Which Potency does the source give for O=C(Cc1ccc(-c2ccc(OCCN3CCOCC3)cc2)cn1)NCc1ccccc1 here?
Its Potency is 171 nM (active).

Which Potency does the source give for CS(=O)(=O)N(Cc1ccco1)CC(O)Cn1c2ccccc2c2ccccc21 (stereo not given) here?
Its Potency is 429 nM (active).

For Oc1ccc(-c2nc(-c3ccc(F)cc3)c(-c3ccncc3)[nH]2)cc1, which Potency is on record?
The Potency was 3040 nM (active).
